# From PubChem BioAssay
# A selection: hits, their analogues and other compounds. The true share with any hit is near 2%.
# BJeLR lethal: BJeLR cell viability loss. BJeLR (HRASV12) viability, CellTiter-Glo ATP luminescence, 48 h. inhibition, % (concentration not given with the values). 300,000 compounds, 0.17% hits. AID 1554; in the data active means inhibition above about 50%
# PrP UTR inh: suppresses PrP 5' UTR mRNA reporter expression; AID 488862; cell-based PrP 5' UTR mRNA reporter, plate reader; 340,000 compounds, 0.35% hits; inhibition, % (test concentration not listed); in the data active means inhibition above about 52%; further: 0 = median of the neutral control wells
# PfHsp40 yeast: compounds rescuing yeast from Plasmodium falciparum HSP40 toxicity; S. cerevisiae expressing PfHsp40, growth rescue, ATP luminescence; growth rescue, % at 12.5 µM; 340,000 compounds, 0.68% hits; AID 504582; in the data active means growth rescue above about 28%, passing the limit was not always enough;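 further: yeast W303a lacking pdr1 and pdr3 grown in galactose medium; growth measured after three days at 30 °C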
# Yp Topo-I inh: Y. pestis Topo-I inhibition via cleavage products; Y. pestis Topo-I cleavage product accumulation, plate reader; activity, % at 10 µM; AID 504884; 360,000 compounds, 0.064% hits; in the data active means activity above about 50%, passing the limit was not always enough
# PrPC TRFRET: reduces human prion protein on the cell surface; AID 720596; 370,000 compounds, 0.43% hits; cell surface PrPC, TR-FRET read-out; inhibition, % at 13.8 µM; in the data active means inhibition above about 24%; further: 0% = median of the test wells and 100% = reference compound wells
# CCHF vOTU inh: blocks the CCHF virus ovarian tumor domain protease; CCHFV vOTU protease, Pep-AMC fluorescence; inhibition, % at 11.5 µM; 370,000 compounds, 0.55% hits; AID 651958; in the data active means inhibition above about 30%; further: 0% = vehicle wells with enzyme and 100% = no enzyme wells
# * = called active by the depositor; ? = inconclusive; . = no result given.
SMILES,BJeLR lethal,PrP UTR inh,PfHsp40 yeast,Yp Topo-I inh,PrPC TRFRET,CCHF vOTU inh
Cc1cc(NC(=O)c2cccs2)ccc1NC(=O)Cc1ccccc1,-2,-16,-1,-5,-2,-10
COc1ccc(S(=O)(=O)N2CCOCC2)cc1NC(=O)CCNC(=O)c1ccc(Br)cc1,108*,-11,-1,11,0,-8
C=CCN(CC=C)C(=S)NC(=O)c1ccc(OC)c(Br)c1,-4,1,56*,2,.,.
c1ccc(Oc2cccc(OCCCn3cncn3)c2)cc1,-2,-18,95*,5,-1,15
CC(=O)c1sc(NC(=O)C2COc3ccccc3O2)nc1C (stereo not drawn),6,32,-1,-4,41*,10
Cc1cc(Oc2cccnc2)ccc1NC(=O)Cc1c(C)[nH]c2ccccc12,.,.,.,.,4,-8
Nc1nn2cc(-c3ccc(Br)cc3)nc2c2ccccc12,10,-83,91*,2,13,-70
CCOc1ccc(CNC(=S)NCc2ccc(OCC)cc2)cc1,-1,-4,-1,-8,0,4
CCOC(=O)C(Cc1ccccc1)CP(=O)(OC)[C@@H](C)NC(=O)OCc1ccccc1 (stereo partly drawn),.,.,.,.,3,-3
O=C(O)COc1ccccc1C(Nc1ccccn1)c1cc(Cl)c2cccnc2c1O (stereo not drawn),-11,-9,58*,15,0,12
CCCCn1c(=O)[nH]c(=O)c2c1nc(-c1ccsc1)n2Cc1ccccc1,5,-17,0,59*,-3,6
COC(=O)C1=C(C)N(Cc2ccc(Br)cc2)C(=S)NC1c1cccc(OC)c1 (stereo not drawn),.,.,.,.,3,-2
CC(/C=C/c1ccco1)=N\NC(=O)c1cc(Cl)ccc1O,7,-2,75*,-14,-6,-13
Cc1ccc(S(=O)(=O)Nc2ccc(NC(=O)Nc3cccc(C(F)(F)F)c3)cc2)cc1,12,-31,1,-17,13,23
C=CCc1ccc(OCC(O)COc2ccc(CC=C)cc2OC)c(OC)c1,6,-4,46*,13,-4,23
COc1cc(/C=C2\SC(=S)N(NS(=O)(=O)c3ccc(C)cc3)C2=O)ccc1O,8,-9,303*,7,-21,17
COc1ccc2c3c([nH]c2c1)C1=NCC[C@]12c1ccccc1N=CN2CC3,.,.,.,.,-10,.
COc1ccc(Cn2c(O)c(/C=N/NC(=O)c3cccnc3)c3ccccc3c2=O)cc1,16,-13,?,-2,5,21
Cc1ccccc1S(=O)(=O)Nc1ncnc2sccc12,.,-18,1,-4,-3,-13
CC(=O)Nc1sc2c(c1-c1nc(-c3ccccc3)cs1)CCN(C(C)C)C2,.,.,.,.,0,.
Cc1cccc(OCC(O)Cn2ccnc2C)c1 (stereo not drawn),-25,7,-1,66*,2,-8
Cc1cccc(Nc2nc(-c3ccccn3)cs2)n1,-1,.,512*,-2,-6,-3
COc1ccccc1OS(=O)(=O)c1ccc(NC(C)=O)cc1,-1,-2,-1,8,1,-14
CCCCCCC[C@@H](C/C=C/CCC(=O)N(C)C/C(=C/Cl)C/C(=C\C(=O)N1CC(OC)=CC1=O)OC)OC,.,-175,37*,34,5,12
O=C(COC(=O)c1ccc([N+](=O)[O-])o1)Nc1ccc2c(c1)OC(F)(F)O2,.,.,.,-8,-29,10
SMILES,BJeLR lethal,PrP UTR inh,PfHsp40 yeast,Yp Topo-I inh,PrPC TRFRET,CCHF vOTU inh
O=c1[nH]nc(Cc2ccc(-c3ccc(Cl)cc3)o2)c2ccccc12,-1,-3,0,68*,-1,-13
CC(C)c1onc(C(=O)N2CCN(C(c3ccccc3)c3ccccc3)CC2)c1[N+](=O)[O-],91*,-2,2,4,2,-2
Cc1ccc(-c2nc(Nc3cccc(O)c3)c3ccccc3n2)cc1,-18,-13,30*,-30,2,0
O=[N+]([O-])c1cccc2ccc(/C=C/c3ccc(Cl)cc3)nc12,-6,-49,1,4,3,-12
Nc1nc(Cl)nc(N(c2ccccc2)c2ccccc2)n1,2,-14,-1,1,-2,0
CCc1ccc(CN(C)C(=O)c2cc(COc3cccc(C(F)(F)F)c3)on2)nc1,1,-2,112*,10,4,14
Cc1cc(NS(=O)(=O)c2ccc(NC(=O)NC3CCCCC3)cc2)no1,5,-9,1,7,-5,5
O=C(O)c1cccc2nc3ccccc3nc12,-11,-4,48*,-9,-26,3
Cc1cccc(Cn2c(N3CCCCC3C)nc3c2c(=O)[nH]c(=O)n3C)c1 (stereo not drawn),12,-6,0,18,-3,30*
CC(C)CCNC(=O)C1CCCN(C(=O)c2ccc3c(c2)NC(=O)CS3)C1 (stereo not drawn),.,.,.,.,10,-1
Oc1c(C(Nc2nc3ccccc3s2)c2ccco2)ccc2cccnc12 (stereo not drawn),-4,3,-1,3,25*,10
COc1cc(F)cc(-c2ccc3c(c2)c(-c2cccs2)c(-c2cc(OC)cc(OC)c2)n3C)c1,.,-10,-2,-7,1,4
CCN(CC)c1ccc(/C=N/Nc2ccc(C)cc2)c(O)c1,.,-24,3,-9,25*,-1
Nn1c(SCC(=O)Nc2cc(C(F)(F)F)ccc2Cl)nnc1-c1n[nH]c2c1CCC2,.,.,.,.,-1,-5
COc1ccc(C)cc1Nc1c2c(nc3ccccc13)CCC2,56*,54,1,17,21,-4
COc1ccccc1C(NC(C)=O)c1cc(Cl)c2cccnc2c1O (stereo not drawn),34,.,-1,4,0,-11
CCn1c(SCC(=O)Nc2ccc(NC(C)=O)cc2)nc2c([nH]c3ccccc32)c1=O,-4,-8,41*,4,0,-4
COC(=O)C1=C(C)N(Cc2cccc(C(F)(F)F)c2)C(=NCc2ccc(OC)cc2)NC1c1ccc(F)cc1 (stereo not drawn),.,.,.,.,-12,17
CN(C(=O)CCc1cn(C)c2ccccc12)c1ccc(Oc2cccnc2)cc1,.,.,.,.,5,-4
COc1ccc(N/N=C(\C#N)C(=N)SCc2ccccc2)cc1,6,-14,209*,-7,4,21
CC(C)CC(N)c1csc(Nc2ccccn2)n1 (stereo not drawn),.,.,.,7,10,-6
O=C(O)c1ccc(Nc2cc(Cl)c3nonc3c2[N+](=O)[O-])cc1,0,-13,0,5,-43,22
